Experimental data: PubChem BioAssay
The source made the active and inactive calls.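 How the source made its calls, unless noted: active means inhibition of the reporter signal at or above 50%; inactive means inhibition below 50%.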

Legend:
[1] = inhibitors of TNFa-induced NFkB p65 translocation, primary screen, imaging, HUVEC, MLSMR starter and 10KST1 sets (AID 438;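 active means inhibition above 20% together with a positive visual image hit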;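 further: compound added about 3h40 before a 20 min TNFalpha stimulation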;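 on inhibition: signal is the nuclear over cytoplasmic p65 intensity ratio per well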); conditions: HUVEC TNFa-induced p65 nuclear translocation; cell count: measured here: nuclei count (cytotoxicity indicator), at 2.08 µM; inhibition: at 2 µM, stronger effect = higher value, 0% TNFa-plus-vehicle, 100% no-TNFa wells
[2] = inhibitors of mutant huntingtin aggregation, primary screen, imaging, exon1htt(103Q)mCFP cells, high-content imaging (AID 483;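 active means visual image review flags a hit and inhibition of aggregation exceeds 20%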;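 further: compound exposure lasted 3 days before fixation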;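 on nuclei count: percent of the per-plate median nuclei count of sample wells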); conditions: exon1htt(103Q)mCFP cell line, aggregate imaging, at 2 µM; inhibition of aggregation: stronger effect = higher value; nuclei count: measured here: cell count, toxicity
[3] = inhibitors of E-selectin induction by TNFa, primary screen, imaging, HUVEC, immunofluorescence, MLSMR starter and 10KST1 sets (AID 487;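 active means visually confirmed hit in the image check and inhibition above 20%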;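 on inhibition: signal is fraction of cell area covered by stained E-selectin grains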;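 on nuclei count: 100% = median nuclei count of all wells on the same plate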); conditions: HUVEC TNFalpha-induced E-selectin immunofluorescence imaging, at 2 µM; inhibition: stronger effect = higher value; nuclei count: measured here: cell number, toxicity
[4] = target: Voltage-gated potassium channel subunit beta-2 (Rattus norvegicus) (UniProt P62483); assay: KvBeta enzyme negative modulators, primary screen, biochemical, NADPH fluorescence (AID 622;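 active means fluorescence slope higher than the sample average by over 3 SD, cut at about -0.22 in these data, passing the limit was not always enough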;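 further: slope of raw intensity against log time taken from 70 to 1610 s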); conditions: recombinant KvBeta, 4-cyanobenzaldehyde reduction, at 10 µM, stronger effect = higher value
Chain of Voltage-gated potassium channel subunit beta-2 (Rattus norvegicus) (P62483 whole entry, looked up): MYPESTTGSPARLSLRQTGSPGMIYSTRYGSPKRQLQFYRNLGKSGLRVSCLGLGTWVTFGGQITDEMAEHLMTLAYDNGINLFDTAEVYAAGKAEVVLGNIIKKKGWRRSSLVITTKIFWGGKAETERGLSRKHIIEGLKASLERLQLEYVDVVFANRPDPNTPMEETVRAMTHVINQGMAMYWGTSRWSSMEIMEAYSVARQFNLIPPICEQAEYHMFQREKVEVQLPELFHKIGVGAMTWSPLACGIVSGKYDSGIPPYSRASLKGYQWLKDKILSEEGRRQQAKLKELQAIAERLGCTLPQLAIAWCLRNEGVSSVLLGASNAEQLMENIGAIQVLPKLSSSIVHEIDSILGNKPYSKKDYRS

[5] = target: Voltage-gated potassium channel subunit beta-2 (Rattus norvegicus) (UniProt P62483); assay: KvBeta positive modulators, primary screen, biochemical, NADPH fluorescence (AID 623;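 active means NADPH fluorescence slope more negative than the mean of all samples by about 3 SD, 99.7% confidence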;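 further: fluorescence intensity change per second fitted from 20 to 320 s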); conditions: Recombinant KvBeta, NADPH fluorescence decrease slope, 10 min; at 10 µM; stronger effect = lower value
[6] = target: Muscarinic acetylcholine receptor M4 (Homo sapiens) (UniProt P08173); assay: compounds altering M4/GIRK thallium flux, either direction, primary screen, M4 allosteric agonist project, cell-based, HEK293 M4/GIRK, BTC-AM (AID 625;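 active means fluorescence slope after compound addition differing from the mean of all tested samples at 99.7% confidence, mostly higher but some lower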;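 further: thallium influx through GIRK channels coupled to M4 in HEK293 cells with BTC-AM dye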); conditions: at 10 µM, actives lie on both sides
Chain of Muscarinic acetylcholine receptor M4 (Homo sapiens) (P08173 whole entry, looked up): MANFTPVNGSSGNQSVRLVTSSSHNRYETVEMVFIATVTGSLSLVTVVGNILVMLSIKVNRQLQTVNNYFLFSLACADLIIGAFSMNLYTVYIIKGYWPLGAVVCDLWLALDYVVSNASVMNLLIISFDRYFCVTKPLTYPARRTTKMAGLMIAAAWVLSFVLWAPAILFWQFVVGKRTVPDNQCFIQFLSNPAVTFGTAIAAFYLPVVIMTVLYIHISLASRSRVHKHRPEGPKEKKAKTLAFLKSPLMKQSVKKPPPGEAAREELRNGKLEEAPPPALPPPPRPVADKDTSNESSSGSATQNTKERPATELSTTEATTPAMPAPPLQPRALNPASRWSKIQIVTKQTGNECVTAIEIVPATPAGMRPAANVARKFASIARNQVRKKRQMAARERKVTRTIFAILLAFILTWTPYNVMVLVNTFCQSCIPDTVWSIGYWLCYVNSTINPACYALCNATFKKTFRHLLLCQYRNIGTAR

[7] = inhibitors of Sendai virus-induced IRF3 signaling, primary screen, TLR/RLR signaling modifier project, cell-based, Sendai virus stimulus, luciferase, 10K MLSCN set (AID 602276;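 active means inhibition at or above 50% at 10 µM; inactive means inhibition below 50%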;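 further: firefly luciferase from ISG56 promoter only with Renilla not read in this screen; 0% = Sendai virus plus DMSO and 100% = medium plus DMSO without virus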); conditions: HEK293 RL24 IRF3 luciferase reporter, at 10 µM, stronger effect = higher value
[8] = inhibitors of poly I:C-induced TLR3 signaling, primary screen, cell-based, poly I:C stimulus, luciferase, 10K MLSCN set (AID 602277); conditions: HEK293-TLR3 RL24 IRF3 luciferase reporter, at 10 µM, stronger effect = higher value
[9] = DUSP6 inhibitors restoring Erk phosphorylation by chemical complementation, primary imaging in DUSP6-transfected HeLa (AID 609;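 active means compounds giving at least 50% inhibition in the cell-based MKP-3 phosphatase rescue imaging test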;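 on inhibition: phospho-Erk level distribution per well compared with pooled transfected vehicle control wells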); conditions: HeLa MKP-3 transfected, phospho-Erk imaging KS statistic, at 10 µM, cells stimulated with TPA for 15 min
[10] = target: Dual specificity protein phosphatase 6 (Homo sapiens) (UniProt Q16828); assay: as above; conditions: HeLa MKP-3 transfected, phospho-Erk imaging KS statistic; at 10 µM; stronger effect = higher value; cells stimulated with TPA for 15 min
Chain of Dual specificity protein phosphatase 6 (Homo sapiens) (Q16828 whole entry, looked up): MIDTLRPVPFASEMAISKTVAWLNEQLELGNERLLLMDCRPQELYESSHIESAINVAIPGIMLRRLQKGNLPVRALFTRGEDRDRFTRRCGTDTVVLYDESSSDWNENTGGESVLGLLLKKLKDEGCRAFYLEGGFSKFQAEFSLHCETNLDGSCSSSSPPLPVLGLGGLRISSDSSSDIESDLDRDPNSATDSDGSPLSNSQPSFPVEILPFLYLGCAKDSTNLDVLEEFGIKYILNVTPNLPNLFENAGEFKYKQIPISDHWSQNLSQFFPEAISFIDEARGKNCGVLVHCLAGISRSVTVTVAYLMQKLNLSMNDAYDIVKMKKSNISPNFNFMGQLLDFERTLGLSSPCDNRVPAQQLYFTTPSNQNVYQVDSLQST

[11] = target: Alpha-2C adrenergic receptor (Homo sapiens) (UniProt P18825); assay: modulators of alpha2C/GIRK thallium flux, primary screen, cell-based, HEK293 alpha2C/GIRK1/2 (AID 624;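 active means fluorescence slope after compound addition differing from the mean of all screened samples at 99.7% confidence, in either direction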;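 further: slope of fluorescence ratio to pre-addition baseline per second over 15 to 24 s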); conditions: thallium flux BTC fluorescence, at 10 µM, actives lie on both sides
Chain of Alpha-2C adrenergic receptor (Homo sapiens) (P18825 whole entry, looked up): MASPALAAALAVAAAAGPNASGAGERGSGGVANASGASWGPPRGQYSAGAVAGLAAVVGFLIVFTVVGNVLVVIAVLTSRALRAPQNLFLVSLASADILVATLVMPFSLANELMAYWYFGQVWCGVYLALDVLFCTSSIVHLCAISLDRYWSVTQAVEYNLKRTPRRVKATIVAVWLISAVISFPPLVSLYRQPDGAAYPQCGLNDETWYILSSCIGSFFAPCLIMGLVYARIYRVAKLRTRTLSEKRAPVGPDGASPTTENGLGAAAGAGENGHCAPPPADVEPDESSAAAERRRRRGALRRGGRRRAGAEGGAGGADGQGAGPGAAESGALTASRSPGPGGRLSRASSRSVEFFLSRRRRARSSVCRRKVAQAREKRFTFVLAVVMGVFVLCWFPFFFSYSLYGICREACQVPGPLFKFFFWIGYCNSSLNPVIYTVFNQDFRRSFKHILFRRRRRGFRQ

[12] = inhibitors of Chlamydomonas gravitaxis, primary screen, whole organism, Chlamydomonas reinhardtii, WT vs cilia-less mutant, absorbance, 96-well (AID 463189;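 active means inhibition at or above 50% relative to wild type and mutant plate controls; inactive means inhibition below 50%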;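 further: 0% = wild type cc124 cells in DMSO and 100% = ciliumless bld1 mutant cells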); conditions: OD600 absorbance, 2 days, at 10 µM, stronger effect = higher value
[13] = measured here: cell density z-score
[14] = measured here: nuclear c-Myc green intensity z-score
[15] = measured here: nuclear pErk red intensity z-score, stronger effect = higher value

| Structure (SMILES) | cell count [1] | inhibition [1] | inhibition of aggregation [2] | nuclei count [2] | inhibition [3] | nuclei count [3] | fluorescence slope [4] | NADPH fluorescence slope [5] | fluorescence slope [6] | inhibition [7] | inhibition [8] | z-score [9, 13] | z-score [9, 14] | z-score [9, 15] | inhibition [10] | slope [11] | inhibition [12] |
| --- | --- | --- | --- | --- | --- | --- | --- | --- | --- | --- | --- | --- | --- | --- | --- | --- | --- |
| CC(C)n1c(=NC(=O)c2ccco2)c(C#N)cc2c(=O)n3ccccc3cc21 | 378 | 1.7% (inactive) | -20.7% (inactive) | 104% | -45.7% (inactive) | 112% | -0.576 (inactive) | 3.1e-06 (inactive) | 0.00331 (inactive) | -23.8% (inactive) | -8.73% (inactive) |  |  |  |  |  |  |
| COc1ccc2cc([C@H](C)C(=O)O)ccc2c1 | 649 | -0.4% (inactive) |  |  | -51.6% (inactive) | 120% | -0.491 (inactive) | -6.7e-05 (inactive) |  | 13.2% (inactive) | 30.5% (inactive) | -0.246 | 0.258 | 0.308 | 5.42% (inactive) | 0.00486 (inactive) |  |
| COc1ccc(OC)c(NC(=O)C2CCN(c3cc(-c4ccccc4)nc4ncnn34)CC2)c1 | 449 | 2.1% (inactive) | 17% (inactive) | 95% |  | 150% | -0.528 (inactive) | 1.4e-05 (inactive) | 0.00653 (inactive) | 15% (inactive) | 15.1% (inactive) |  |  |  |  |  |  |
| O=C(Nc1ccc2c(c1)OCO2)C1CCCN1C(=O)Nc1ccccc1F (stereo not given) | 432 | 9% (inactive) | -11.8% (inactive) | 98.2% |  | 135% | -0.418 (inactive) | 3.8e-05 (inactive) | 0.0058 (inactive) | 16.1% (inactive) | 24.2% (inactive) |  |  |  |  |  |  |
| Cc1cnc(C(=O)NCCc2ccc(S(=O)(=O)NC(=O)NC3CCCCC3)cc2)cn1 | 609 | 0.1% (inactive) |  |  | -102% (inactive) | 134% | -0.474 (inactive) | 8e-06 (inactive) |  | 12.9% (inactive) | 21.2% (inactive) | -0.283 | 0.557 | -0.42 | 12.4% (inactive) | 0.0053 (inactive) |  |
| O=C1CC(=O)N(Cc2cccs2)C(=O)N1 | 336 | 4.7% (inactive) | 12.5% (inactive) | 98.3% |  | 116% | -0.632 (inactive) | 5.3e-05 (inactive) | 0.00466 (inactive) | 1.08% (inactive) | 6.01% (inactive) |  |  |  |  |  |  |
| CCOC(=O)c1ccc(COC(=O)CCc2nc3ccccc3[nH]c2=O)o1 | 410 | 10.6% (inactive) | -18.4% (inactive) | 108% |  | 147% | -0.546 (inactive) | 1.7e-05 (inactive) | 0.00556 (inactive) | 15.9% (inactive) | 18.3% (inactive) |  |  |  |  |  |  |
| CCCc1ccc(C(C)NC(=O)c2cnccn2)cc1 (stereo not given) | 375 | 0.4% (inactive) | -9.4% (inactive) | 107% | 32.8% (inactive) | 106% | -0.484 (inactive) | -1.5e-05 (inactive) | 0.00486 (inactive) | 15.6% (inactive) | -1.82% (inactive) |  |  |  |  |  |  |
| CC(C)(C)c1cc(C(=O)O)nn1-c1ccccc1 | 446 | 2.5% (inactive) | 2.7% (inactive) | 94.2% |  | 130% | -0.482 (inactive) | -3.8e-05 (inactive) | 0.00539 (inactive) | 15.1% (inactive) | 24.6% (inactive) |  |  |  |  |  |  |
| COc1cccc(-c2cc3nc4c(c(N5CCC6(CC5)OCCO6)n3n2)CCCC4)c1 | 479 | 10.2% (inactive) | 18.9% (inactive) | 98.9% |  | 149% | -0.401 (inactive) | 2.4e-05 (inactive) | 0.00624 (inactive) | -10.9% (inactive) | -32.3% (inactive) |  |  |  |  |  |  |
| COc1cc(Cc2cnc(N)nc2N)cc(OC)c1OC |  |  |  |  |  |  |  |  |  |  |  |  |  |  |  |  | 0.332% (inactive) |
| Fc1ccc(CN(C2=NCCN2)c2c(Cl)cccc2Cl)cc1 |  |  |  |  |  |  |  |  |  |  |  |  |  |  |  |  | -0.588% (inactive) |
